Results from ChEMBL document CHEMBL1157539, “Thousands of chemical starting points for antimalarial lead identification” (Nature, 2010).

Columns and labels:
Plasmodium falciparum = experiment: GSK_TCMDC: Inhibition of Plasmodium falciparum 3D7 in whole red blood cells, using parasite LDH activity as an index of growth. Test compounds present at 2uM; type: functional
HepG2 = experiment: GSK_TCMDC: Percent inhibition of human HepG2 cell line. Test compounds present at 10uM.; type: functional

Row | Compound | Inhibition (Plasmodium falciparum) [%] | Inhibition (HepG2) [%]
1 | N=C(N)c1nc2ccccc2s1 | 87 | 1
2 | CN(C)Cc1ccc(CNC2CCN(Cc3ccccc3Cl)CC2)cc1.O=C(O)C(F)(F)F | 82 | 23
3 | Cc1csc2nc(C(C)c3ccc(NC(=O)c4cccs4)cc3)oc(=O)c12 (stereo not drawn) | 90 | 0
4 | Nc1nc(O)c2cc(CNc3ccc(C(=O)N[C@@H](CCC(=O)O)C(=O)O)cc3)ccc2n1 | 96 | 2
5 | COc1ccc2c(c1)C(C)(CCCN(C)C)C(=O)N2C.O=C(O)C(=O)O (stereo not drawn) | 93 | 8
6 | CC(C)(C)c1cc(Cl)cc(C(=O)Nc2cc([N+](=O)[O-])ccc2Cl)c1O | 91 | 79
7 | O=C(c1ccccc1)N1CCC[C@](CCCN2CCN(c3ccccc3O)CC2)(c2ccc(Cl)c(Cl)c2)C1 | 80 | 16
8 | CCN1CCN(c2cc(C)c3cc(NC(=O)c4ccc(C(C)(C)C)cc4)ccc3n2)CC1 | 85 | 34
9 | Br.Oc1ccc(CCNCCCCCNCCCc2ccc(Cl)cc2)cc1O | 91 | 22
10 | CC1CN(c2ccc3[nH]cc(Sc4ccc(-c5cccs5)cc4)c3c2)CC(C)N1.Cl (stereo not drawn) | 89 | 29
11 | CC(=O)Nc1cccc(Nc2c3ccccc3nc3ccccc23)c1 | 82 | 31
12 | COc1ccc(C2CC(c3cccs3)=NN2C(=O)COc2cccc(C(C)=O)c2)cc1OC (stereo not drawn) | 99 | 10
13 | O=CO.c1ccc2c3c([nH]c2c1)C(c1ccc2c(c1)CCO2)N(c1ncnc(N2CCN(CCCN4CCOCC4)CC2)n1)CC3 (stereo not drawn) | 80 | 37
14 | COc1ccc(Cl)cc1N1CCN(CCCNC(=O)c2ccc(-c3nc4c(C)cccc4[nH]3)s2)CC1 | 98 | 0
15 | COc1cc(OC)cc(C(=O)Nc2nc(-c3ccc(NC(=O)c4ccccc4)cc3)cs2)c1 | 88 | 16
16 | Cc1cc(OCCCN2CCC(NC(=O)c3ccc(Br)cc3)C2)c2ccccc2n1 (stereo not drawn) | 85 | 13
17 | COc1cc(CCNCC(O)c2ccc([N+](=O)[O-])c(OCc3ccccc3)c2)cc(OC)c1OC.Cl (stereo not drawn) | 98 | 11

Row | Compound | Inhibition (Plasmodium falciparum) [%] | Inhibition (HepG2) [%]
18 | CC(C)CNC(=O)c1ccc(-c2cccc(CN3CCC(N4CCCC4)CC3)c2)nc1.O=C(O)C(F)(F)F | 81 | 4
19 | CCc1cc(-c2n[nH]c(C(F)(F)F)c2-c2ccccc2)c(O)cc1OC | 84 | 9
20 | N=C1SC(=Cc2cn[nH]c2-c2ccc(F)cc2)C(=O)N1c1nccs1 | 91 | 28
21 | CCCN1CCN(CCNc2c3ccccc3nc3ccccc23)CC1 | 88 | 13
22 | C=CC(C)C1OC(=O)c2cc(OC)cc(OC)c21 (stereo not drawn) | 100 | 100
23 | CC1(C)C(=O)N=C2C1=C(O)C(=O)c1ccccc12 | 93 | 0
24 | Cl.O=C(NCCCCN1CCC(c2ccc3c(c2OCCCO)CCCC3)CC1)c1ccc(-c2ccc(C(F)(F)F)cc2)c(CO)c1 | 95 | 66
25 | O=c1ccc2ccc(O)c(O)c2o1 [DAPHNETIN] | 85 | 4
26 | CC(=O)Nc1ccc(CN2CCc3ccc(NS(=O)(=O)c4ccc(-c5cccc(C(F)(F)F)c5)cc4)cc3CC2)s1 | 82 | 23
27 | O=C(Nc1nccs1)c1sc2ccccc2c1O | 96 | 0
28 | C=CCOc1cc(Cc2cnc(N)nc2N)cc(OC)c1OC.Cl | 81 | 0
29 | CC(C)Cc1csc(NC(=O)C=Cc2ccco2)c1C(=O)O | 82 | 4
30 | O=C(O)C(F)(F)F.O=C(O)CCc1ccc(-c2c[nH]c3ncc(-c4ccc5ncccc5c4)cc23)cc1 | 88 | 30
31 | CC(CC1CCCCC1)NCc1ccccc1OCCC(=O)N1CCCC1C(N)=O (stereo not drawn) | 97 | 5
32 | COc1ccc(NC(=O)c2ccc(-c3cccc(OCc4ccccc4)c3)cc2)cc1N1CCN(C)CC1 | 85 | 29
33 | C[C@H]1CN(Cc2ccc(-c3cccc(CNC(=O)c4cccc(C(=O)c5ccc(Cl)c(Cl)c5)c4)c3)s2)CCN1.O=C(O)C(F)(F)F | 99 | 3
34 | CN1CCC(N2CCN(C(=O)c3cccc(-c4cccc(-c5nc6ccccc6[nH]5)c4)c3)CC2)CC1 | 100 | 10
